From PubChem
GLP1R cytotox = cytotoxicity in counter-screen for GLP-1R inverse agonists; 410,000 tested, 0.13% active; Potency, µM (highest dose often 38.3 µM), most hits filed as inhibitors; AID 624418; HEK293 cAMP-luciferase reporter cells, luminescence, 24 h;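 also: loss of luciferase light is scored as toxicity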
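Step one: seed cells (200 cells/uL, DMEM with 10% Nu serum, 1% pen-strep). Step two: 12-hour incubation at 37 deg C. Step three: pin 23 nL compound, incubate 24 hr. Step four: add luciferase reagent, read luminescence 12 min later.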
PTHR1 ag = agonists of human PTHR1 parathyroid hormone receptor; Q03431; HEK293 GP2 PTHR1 cells, GloSensor cAMP luminescence, 1 h; Potency, µM (series often up to 115 µM), usual class: activators; 410,000 tested, 0.075% active; also: nearly all actives have a fitted effect of over 55% in size
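HEK-293-derived GP2 cells expressing PTHR1 and a GloSensor cAMP reporter, 3,000/well, plated overnight, given luciferin plus IBMX (each 0.5 mM as added) for 1 h at 37 °C, then compound for 1 h at 37 °C. Luminescence was read after 15 min at room temperature.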
GLP-1R agonist = agonists of human GLP-1 receptor; P43220; HEK293 GLP-1R CRE-luciferase, luminescence, 4-6 h; cells express a hypersensitive GLP-1R form; Potency, µM (highest dose often 45.6 µM), usual class: activators; 380,000 tested, 0.007% active
GLP1R inv ag = GLP-1 receptor (human) inverse agonism; AID 624417; 410,000 tested, 1.6% active; HEK293 GLP-1R CRE-luciferase, luminescence, 24 h; GLP-1R form is constitutively active; P43220; Potency, µM (highest dose often 38.3 µM), usual class: inhibitors; also: nearly all actives have a fitted effect of over 55% in size
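qHTS in 1536-well format: reporter HEK293 cells expressing constitutive GLP-1R activity in DMEM + 10% Nu serum, 24 hr with compounds at 37 deg C, luminescence read after 12 min with detection reagent.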
Large screens that a line does not name were inactive. Sampled rows, rich in hits. Any-hit rate of the full collection: about 1.7%. Calls follow the shape of the dose curve; as a rule, active = well fitted curve in the direction sought with a large enough effect; inconclusive = small, poorly fitted or top-dose-only effect, or another doubt; inactive = no such curve, though single readings can be large; an effect the other way counts as inactive or inconclusive.

CC(C)(C)NC(=O)C(c1ccccc1)n1c(=O)c(-c2ccccc2)nc2ccccc21 (stereo not given)	GLP1R inv ag 11.2µM (no result: GLP-1R agonist)
CCOc1ccccc1NC(=O)CN(CCc1ccccc1)S(=O)(=O)c1ccc(C)cc1	GLP1R inv ag 10µM (no result: GLP-1R agonist)
CCCCOc1ccc(C2=NC(c3ccncc3)=Nc3ccc(OCC)cc3N2)cc1	none (no result: GLP-1R agonist)
Cc1ccc(C(=O)OCc2cc(=O)n3nc(-c4cccs4)sc3n2)cc1	none (no result: GLP-1R agonist)
CCS(=O)(=O)N1CCCc2cc(C(=O)Nc3cc([N+](=O)[O-])ccc3C)ccc21	none (no result: GLP-1R agonist)
Cc1ccc2ccc(C(Nc3ccccc3)c3ccc(F)cc3)c(O)c2n1 (stereo not given)	GLP1R inv ag inconclusive (no result: GLP-1R agonist)
Cc1ccc(S(=O)(=O)N(C)C)cc1NC(=O)COC(=O)/C(=C/c1ccc(F)cc1)c1cccs1	GLP1R inv ag 10µM
O=C(Oc1ccccc1)c1cccc2cccc(C(=O)Oc3ccccc3)c12	GLP1R inv ag 10µM
Cc1cccc(OCCSc2nc3ccc(NC(=O)c4cccs4)cc3s2)c1	GLP1R inv ag inconclusive (no result: GLP-1R agonist)
O=C1CN(CC(=O)Nc2cccc(Cl)c2Cl)c2ccccc2N1	GLP1R inv ag 10µM
Cc1ccc(Nc2c(-c3ccccc3O)nc3ncccn23)cc1	GLP1R inv ag 10µM
COC(=O)c1ccc(NC(=O)Nc2ccc(F)cc2)cc1	GLP1R inv ag inconclusive
Cc1cccc(N2CCN(C(=O)c3sc4nc5n(c(=O)c4c3C)CCC5)CC2C)c1 (stereo not given)	none (no result: GLP-1R agonist)
CC(C)n1cc(/C=N/Nc2ccc(C(=O)O)cc2)c2ccccc21	none
CCOc1ccc2oc(C(=O)N3CCN(c4ccccc4OCC)CC3)c(C)c2c1	GLP1R inv ag 11µM
CC(C)CCNC(=O)C(=O)Nc1c2c(nn1-c1ccc(Cl)cc1)CSC2	none (no result: GLP-1R agonist)
CCCCN1C(C(=O)c2ccccc2)=C(OC(=O)CC)c2ccccc2S1(=O)=O	GLP1R inv ag inconclusive (no result: GLP-1R agonist)
CN1CCC(N(C)C(=O)c2sc3cc(F)ccc3c2Cl)CC1	GLP1R inv ag 7.1µM
CCN(CC)CCCNc1oc(-c2ccc(OC)cc2)nc1C#N	PTHR1 ag inconclusive (no result: GLP-1R agonist)
CN1C2CCC1CC(NC(=O)CSCc1ccc(Cl)cc1Cl)C2 (stereo not given)	GLP1R inv ag 7.08µM
COC(=O)c1ccc(OC)c(CN2CCCN(Cc3ccc(F)cc3)S2(=O)=O)c1	GLP1R inv ag 10µM
COc1ccc(NC(=O)C(NC(=O)C2CCC(C)CC2)C(C)C)cc1 (stereo not given)	none (no result: GLP-1R agonist)
COc1cccc(NC(=O)c2oc3ccccc3c2NC(=O)Cc2cccc(C)c2)c1	none (no result: GLP-1R agonist)
Nc1ccccc1Nc1cc(-c2cccc(Cl)c2)nn1-c1ccccc1	GLP1R inv ag 10µM
Cn1nnnc1SCC1=C(C(=O)O)N2C(=O)[C@@H](NC(=O)[C@H](OC=O)c3ccccc3)[C@H]2SC1	none (no result: GLP1R cytotox, PTHR1 ag, GLP1R inv ag)
O=S(=O)(Nc1ccc(-c2ccc(N3CCCC3)nn2)cc1)c1ccc(Br)cc1	GLP1R inv ag inconclusive (no result: GLP-1R agonist)
CCOc1ccc2oc(C(=O)NC3CC(C)(C)NC(C)(C)C3)c(C)c2c1	GLP1R inv ag 10µM
CCOC(=O)c1cn2nc(N3CCCC3)ccc2n1	GLP1R inv ag 5.6µM
OCCNc1nc(Nc2ccccc2)nc(Nc2ccccc2)n1	GLP1R inv ag inconclusive
CN(C)C=NC(=O)c1[nH]c2ccc(Cl)cc2c1-c1ccccc1	GLP1R cytotox inconclusive, GLP1R inv ag 11µM
CN1CCN(C(=O)CN2C(=O)NC(C)(c3ccc4ccccc4c3)C2=O)CC1 (stereo not given)	none
O=C(c1cccc(Cl)c1)N1CCC(=O)N(C(COCc2cccc(Cl)c2)Cc2ccccc2)CC1 (stereo not given)	none
Fc1ccc(OCCOCCN2CCCC2)cc1	none
O=c1[nH]c(C2CCN(S(=O)(=O)c3cccc(C(F)(F)F)c3)CC2)nc2c1nnn2Cc1cccc(F)c1	GLP1R cytotox inconclusive, GLP1R inv ag 7.94µM
